Measured values as given in PubChem BioAssay AID1347165 (National Center for Advancing Translational Sciences (NCATS), 2019).
About 5,700 (2.6%) of roughly 220,000 compounds were called active. Roughly 18% stayed inconclusive and do not appear here. This is one part of a sample in which actives are shown more often than they occur. Calls follow the shape of the dose curve; as a rule, active = well fitted inhibition curve with a large enough effect; inconclusive = small, poorly fitted or top-dose-only effect; inactive = no such curve, though single readings can be large or run the other way.

Target: Lysine-specific demethylase 5B (Homo sapiens) (UniProt Q9UGL1)
Sequence (Q9UGL1 whole entry, looked up): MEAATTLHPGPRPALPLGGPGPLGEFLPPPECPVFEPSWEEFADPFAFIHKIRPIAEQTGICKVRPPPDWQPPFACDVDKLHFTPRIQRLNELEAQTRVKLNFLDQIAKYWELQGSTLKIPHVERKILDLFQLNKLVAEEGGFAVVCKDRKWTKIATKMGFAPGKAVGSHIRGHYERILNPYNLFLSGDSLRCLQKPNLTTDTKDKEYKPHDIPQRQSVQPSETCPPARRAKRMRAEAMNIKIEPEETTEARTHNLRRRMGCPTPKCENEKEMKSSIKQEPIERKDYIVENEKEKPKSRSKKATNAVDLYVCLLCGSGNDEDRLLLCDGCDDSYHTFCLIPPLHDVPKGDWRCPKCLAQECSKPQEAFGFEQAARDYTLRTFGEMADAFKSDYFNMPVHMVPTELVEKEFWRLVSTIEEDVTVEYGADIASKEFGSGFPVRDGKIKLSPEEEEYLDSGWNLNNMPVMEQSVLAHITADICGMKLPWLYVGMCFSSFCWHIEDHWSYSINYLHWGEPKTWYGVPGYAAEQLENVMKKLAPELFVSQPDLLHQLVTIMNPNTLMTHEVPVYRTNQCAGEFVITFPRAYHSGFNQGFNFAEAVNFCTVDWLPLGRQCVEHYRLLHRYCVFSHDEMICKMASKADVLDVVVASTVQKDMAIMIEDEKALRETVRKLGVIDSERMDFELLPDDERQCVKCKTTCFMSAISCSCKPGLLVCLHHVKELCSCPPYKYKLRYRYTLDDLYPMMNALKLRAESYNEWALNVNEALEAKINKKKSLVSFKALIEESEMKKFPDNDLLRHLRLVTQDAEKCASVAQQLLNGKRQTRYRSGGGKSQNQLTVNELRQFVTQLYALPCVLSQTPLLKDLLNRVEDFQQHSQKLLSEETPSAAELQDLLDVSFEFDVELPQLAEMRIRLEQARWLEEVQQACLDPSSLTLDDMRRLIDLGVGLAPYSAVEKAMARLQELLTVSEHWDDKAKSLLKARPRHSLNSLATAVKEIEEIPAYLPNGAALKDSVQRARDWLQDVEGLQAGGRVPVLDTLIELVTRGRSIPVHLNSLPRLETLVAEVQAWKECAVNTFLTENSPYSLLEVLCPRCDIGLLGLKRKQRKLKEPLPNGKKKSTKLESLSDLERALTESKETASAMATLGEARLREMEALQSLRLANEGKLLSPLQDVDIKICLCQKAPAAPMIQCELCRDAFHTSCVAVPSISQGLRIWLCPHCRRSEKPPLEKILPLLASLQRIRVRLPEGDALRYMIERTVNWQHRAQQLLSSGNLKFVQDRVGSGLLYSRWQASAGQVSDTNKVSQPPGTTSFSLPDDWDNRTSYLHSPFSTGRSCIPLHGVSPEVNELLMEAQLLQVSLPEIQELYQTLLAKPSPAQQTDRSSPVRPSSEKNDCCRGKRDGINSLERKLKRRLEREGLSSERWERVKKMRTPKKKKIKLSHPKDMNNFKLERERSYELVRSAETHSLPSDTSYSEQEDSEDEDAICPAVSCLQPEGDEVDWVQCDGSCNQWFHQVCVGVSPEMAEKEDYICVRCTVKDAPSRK
Experiment: Primary screen for KDM5B Histone Demethylases FDH-coupled qHTS; also: nearly all actives have a fitted effect of over 70% in size; as to activity change, negative = inhibition: 0% is about no effect
Conditions: FDH-coupled NADH fluorescence (FDH is formaldehyde dehydrogenase); series mostly up to 57.7 µM; activity change, negative = inhibition: at the top concentration
In short: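 Measured: NADH fluorescence change, 30 min, RT. System: KDM5BΔAP 200 nM final, H3K4me3 peptide, α-KG, Fe(II), ascorbate, NAD⁺ plus FDH, pH 7.5 HEPES. Compounds: titrated, 10 min pre-incubation with enzyme.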
Potency is read from the fitted curve at half-maximal effect.

Activity change, negative = inhibition, inactive:
Cc1cc(C)n(CCC(=O)N[C@@H]2CN(S(C)(=O)=O)C[C@H]2CN(C)C)n1 -17.1%
N#Cc1ccc(O[C@@H]2COCC[C@H]2NC(=O)CCCn2cccn2)cc1 -3.46%
COc1ccc(C2=NC(c3ccncc3)=Nc3ccc(Br)cc3N2)cc1 -26.1%
CN(c1ccccc1)c1cc(=O)c2ccnc(-c3ccc(CO)cc3)c2o1 -32.9% [at 86.2 µM]
O=C(NC1(c2ccc(Cl)cc2)CCC1)c1cc(Cl)c[nH]1 4.6%
Cc1ccc(-c2noc(-c3cccc(Cl)c3)n2)cc1 8.72%
Cc1csc(SCc2cc(Cl)c3c(c2)OCCO3)n1 14.3%
CN(c1ccccc1)S(=O)(=O)c1ccc(NC(=O)COc2ccccc2)cc1 18.6%
COc1ccc(C(=O)N[C@H]2C[C@@H]3CC[C@H]2C3)cc1 3.38%
Cc1ccc2[nH]cc(CCNC(=O)c3ccc(F)c(F)c3)c2c1 9.95%
COCCNC(=S)NC1CC(C)(C)NC(C)(C)C1 33.5%
O=C(Nc1ccccc1Cc1ccccc1)c1cccc[n+]1[O-] 11.7%
N#Cc1cccc(Oc2cccc3cccnc23)c1C#N -19.6%
C=CCn1c(SCc2coc(-c3cccc(Cl)c3)n2)nnc1C1CCS(=O)(=O)C1 (stereo not drawn) -12.8%
CC1(C)CC(=O)C/C(=N/NC(=O)c2ccccc2Br)C1 12.7%
CNC(=O)c1cccc(CNC(=O)C=C(C)C)c1 -5.74%
CC(CC#N)NC(=O)c1cc2ccccc2cc1NC(=O)OC(C)(C)C (stereo not drawn) 40.3%
COc1ccc(OC)c(C2C(C#N)=C(N)Oc3cc(O)ccc32)c1 (stereo not drawn) 8.66%
Cn1c(SCC(=O)N2CCCC2)nnc1-c1ccc2c(c1)OCO2 23.9%
CC(CNC(=O)c1cc2ccccc2[nH]1)c1ccccc1 (stereo not drawn) 11.8%
CCn1nc(C(=O)Nc2ccc(I)cc2C)c2ccccc2c1=O 7.2%
COc1cccc(-c2noc(CC3CCN(C(=O)c4ccc(F)cc4)CC3)n2)c1 10.6%
Oc1c(C=Nc2ccc(F)c(Cl)c2)ccc2ccccc12 11.3%
COc1cccc(C2Cn3nnc(-c4nc(-c5ccccc5F)no4)c3CO2)c1 (stereo not drawn) -14%
Cc1ccc(F)cc1NC(=O)CCc1c[nH]c2ccccc12 17.4%
O=C(N[C@@H]1CN(Cc2cccnc2)C[C@H]1CO)c1cccnc1 -2.06%
Cc1cc(C)c(NC(=O)CSc2nc3ccncc3[nH]2)c(C)c1 -14.4%
COc1ccc(CNC(=O)c2ccc3c(c2)nc2n3CCOC2)c(OC)c1 -5.4%
CCc1ccc(C(=O)Nc2ccccc2O)o1 -7.47%
O=C(O)c1ccc2oc(-c3cccc(Cl)c3)nc2c1 -15.7%
Cc1cc(=O)oc2c(C)c(OC(=O)CN3C(=O)NC4(CCCC4)C3=O)ccc12 117%
Cc1ccc(C)c(NC(=O)C(c2ccccc2)n2cnc3c2c(=O)n(C)c(=O)n3C)c1 (stereo not drawn) -13.9%
CCc1nc2ccc(C(=O)NCCCN(CC)CC)cc2nc1CC -4.96%
CC(C)(C)C(=O)NCCCC(=O)NCc1cccnc1 -10.7%
OC(c1nc2ccc(F)cc2[nH]1)C(O)c1nc2ccc(F)cc2[nH]1 (stereo not drawn) 22.8%
COC(=O)[C@@H]1Cc2ncn(Cc3ccccc3)c2CN1C(=O)CC(C)(C)C 12.1% [at 86.2 µM]
CCOC(=O)c1oc2cc(OC(C)=O)ccc2c(=O)c1-c1ccc(OC)cc1 -2.04%
O=C1CC(c2ccc(C(F)(F)F)cc2)c2sc(C(=O)O)c(-c3ccccc3)c2N1 (stereo not drawn) 12.2%
O=C(c1ccsc1)N1CCN(c2nnc3ccc(C(F)(F)F)cn23)CC1 -11.3%
Cc1ncsc1C(=O)NCc1ccc(N2CCCCCC2)nc1 11.7%
COCCN1C(=O)C(O)=C(C(=O)c2ccc(C)o2)C1c1ccc(O)c(OC)c1 (stereo not drawn) -14.1%
O=C(Nc1cccc(S(=O)(=O)N2CCCC2)c1)c1cccc2cccnc12 -3.61%
O=C1CO[C@H](c2ccc(NS(=O)(=O)c3cccc(F)c3)cc2)[C@@H](CO)N1Cc1ccncc1 15.3%
CCc1noc(-c2cn(C3CCN(C(=O)c4ccc(Cl)cc4)C3)nn2)n1 (stereo not drawn) 1.84%
O=C(CSc1nc(-c2cccc(F)c2)[nH]c1-c1ccccc1)Nc1ccc2c(c1)OCO2 20.7%
c1ccc(-c2nc(CN3CCCC3c3cccs3)co2)cc1 (stereo not drawn) -18.7%
Cc1ccc(S(=O)(=O)N(C)Cc2ccccc2C(F)(F)F)cc1 3.72% [at 86.2 µM]
Cc1nn(-c2ccccc2)c(C)c1[C@@H]1C=C[C@@H](NC(=O)c2ccc3c(c2)OCO3)C1 -20% [at 86.2 µM]
CCOC(=O)C1CCN(CC(O)c2cccc(C(F)(F)F)c2)CC1 (stereo not drawn) 9.21%
CCCCCOC(=O)COc1ccc2c(=O)c(Oc3cccc(C)c3)c(C(F)(F)F)oc2c1 -13.5%
CC#CC(=O)N1CCCC(C(=O)Nc2cccc(-c3cccc(C)c3)c2)C1 (stereo not drawn) 7.67%
Cc1ccc(S(=O)(=O)N2CCN(C)CC2)cc1C(=O)NC1CCCCC1 23.1%
CN(C)C[C@@H]1CN(C)C[C@H]1NC(=O)c1ccnnc1 -4.54%
COc1ccccc1C(=O)Nc1ccnn1C1CCN(Cc2cnn(C)c2)CC1 9.36%
CCOc1ccc(CC(=O)N2CCC(Cc3nc(-c4cnccn4)no3)CC2)cc1 14.8%
COc1ccc(-c2noc([C@@H]3CCCN3C(=O)CCCc3ccccc3)n2)cc1OC -13.2%
O=C(CSc1ncnc2c1cnn2-c1ccccc1)NC(=O)NC1CCCC1 14.8%
CCN(CC)Cc1cnc2c(C(=O)NCc3ccsc3)cnn2c1 -24.5%
Cc1cc(Br)c(S(=O)(=O)NCCO)cc1C 2.96%
COc1ccc2cc(C(=O)N3CCC(C(C)C(=O)NCCCN4CCCC4)CC3)[nH]c2c1 (stereo not drawn) 13.5%
CCn1ccnc1CN(C)C1CCCN(CCc2ccccc2)C1 (stereo not drawn) -0.558%
CSc1ccc(/C=N/Nc2c(Cl)cc(Cl)cc2Cl)cc1 -27.6%
N#Cc1nc(C2CC2)oc1N1CCN(Cc2c(F)cccc2Cl)CC1 12.1%
Cc1cc(C(=O)NCCc2ccc(Cl)cc2)n(-c2ccccc2)n1 21.8%
COc1ccc(S(=O)(=O)N(C)Cc2nc(-c3ccc(OC(F)(F)F)cc3)no2)cc1 -5.21%
CCS(=O)(=O)N1CC(=O)N(Cc2ccccc2Cl)C(C)(C(=O)NCc2ccccc2OC)C1 (stereo not drawn) 19.1%
COc1ccccc1CNC(=O)c1nn(C)c(=O)c2ccccc12 6.64%
CCC(C)c1ccc(-n2c(SCC(=O)N3CCC3)nc3ccccc3c2=O)cc1 (stereo not drawn) 8.34%
CCOc1ccccc1C(=O)N1CCC(Oc2ncccc2C(=O)N(C)C)C1 (stereo not drawn) -1.4%
Cc1cc2oc(=O)cc(CN3CCN(CCc4ccncc4)CC3)c2cc1C -2.75%
CC(NC(=O)CNC(=O)c1ccc(N2CCCC2=O)cc1)c1ccccc1Br (stereo not drawn) -11.8%
O=C(c1nc(-c2cccnc2)c2cnccn12)N1CCN(c2ncccn2)CC1 -2790%
O=C(Nc1ccc2oc(-c3cccc(Cl)c3)nc2c1)c1ccc(F)cc1 12.7%
COc1cc2c(C(=O)N(C)c3cc(Cl)ccc3OC)cn(C)c(=O)c2cc1OC 35.9%
Cc1ccccc1CN1C(=O)c2ccccc2Sc2ccc(C(=O)NCCCN3CCOCC3)cc21 -1.46%
COc1ccc(CNC(=O)c2noc(-c3ccc(F)cc3)n2)cc1 -17.9%
O=C(N[C@@H]1CN(c2ccncn2)C[C@H]1CO)C1CCCC1 12%
Cn1cc(CC(=O)N2CCCc3ncc(C(=O)NCCOc4ccccc4)cc32)c2ccccc21 -22.5%
Cc1ccc2ncc([N+](=O)[O-])cc2c1 24.2%
COc1ccc(NC(=O)Cc2c(C)c3ccc(OC)c(C)c3oc2=O)cc1OC -16.7%
CCCOCCCNC(=O)c1c(C)noc1-c1ccccc1Cl 6.54%
CC(=O)Nc1cccc(C(=O)N2CCC3(CC2)NC(=O)N(c2cccc(Cl)c2)N3)c1 -3.68%
Cc1cn2nc(C(=O)NCC(C)c3ccccc3)cc2c(N2CCCC2)n1 (stereo not drawn) -1660%
COc1ccc2c(c1)C=C(C(=O)NCc1cc(Br)ccc1OC)CO2 -23.2%
COc1ccc(C2=NOC(C(=O)Nc3cc(C)nn3-c3ccccc3)C2)cc1 (stereo not drawn) 6.85%
COc1ccc(-n2c3c(cc(-c4ncnn4-c4ccc(C)cc4C)c2=O)C(=O)CC(C)(C)C3)cc1 3.85%
N#Cc1cccc(NC(=O)CSc2ccccc2C(=O)Nc2ccc3c(c2)OCCCO3)c1 -0.157%
COC(=O)CNC(=O)CNC(=O)c1nn(-c2ccc(OC)cc2)c(=O)c2ccccc12 -5.61%

Potency, active:
O=C(c1cc2cccnn2n1)N1CCOCC1 31.6 µM
O=C(NCc1ccc(F)cc1)c1nc(-c2ccccc2)c2ccccn12 28.2 µM
COc1ccc(OC2CN(Cc3cccn3C)C2)cc1 44.7 µM
CN(CC1CCN(CCc2cccc(F)c2)CC1)C(=O)c1cn2cccnc2n1 28.2 µM
O=C1c2cc(N3CCOCC3)nc(-c3cccnc3)c2CN1C1COC1 31.6 µM
COc1cccc2c1CCN=C2C[C@H]1CN(C(=O)C(C)(C)C)CC[C@H]1CC(=O)O 35.5 µM
Cc1ccccc1C(=O)NCc1nnc2ccc(-c3ccccc3)nn12 31.6 µM
COc1nccnc1NC1CCN(C(=O)CCc2c(C)noc2C)CC1 31.6 µM
O=C(Nc1ccc(Cl)cc1)c1nc2c(o1)CCN(Cc1ccsc1)CC2 31.6 µM
O=C(CCNc1c(-c2ccc(F)cc2)nc2cnccn12)Nc1ccc2c(c1)OCO2 25.1 µM
O=C(c1cccc2[nH]ccc12)N1CCC2(CC1)N=C(c1cccc(Br)c1)NO2 28.2 µM
Cc1nc(CCNc2nccc(-c3cccnc3)n2)nc2c1CCCC2 28.2 µM
O=C1Nc2cnccc2C2(CCN(C(=O)c3ccccc3F)C2)O1 (stereo not drawn) 31.6 µM
COc1cc(-c2ccnc3nc(C4CC4)nn23)cc(OC)c1OC 17.8 µM
O=C(NC1CCCN(c2cc(-c3ccccc3)[nH]n2)C1)c1cccc2[nH]ccc12 (stereo not drawn) 28.2 µM
COc1ccc(-c2ccc3ncn(C4CC4)c(=O)c3n2)cn1 39.8 µM
CNC(=O)[C@@H](Cc1ccccc1)N1CCC[C@H]1C(=O)N1CCC1 28.2 µM
Cn1ccnc1C(=O)N1CCC2(CC1)CN(c1ncccn1)CC2CO (stereo not drawn) 22.4 µM
CC(C)Nc1ncc(C(=O)NC2CCCN(CCc3ccccc3)C2)cn1 (stereo not drawn) 25.1 µM
CCC(=O)Nc1cc(C(=O)NCc2ccc(N3CCOCC3)cc2)c2ccc(C)nc2c1 14.1 µM
